In all, about 48,000 compounds went through this assay and about 550 (1.1%) were called active. Inconclusive results (about 4%) are left out. The list comes from a sample in which actives are over-represented; it also holds similar structures and randomly drawn compounds. A number with no mark means an inactive call. No stated cut-off is given here; in the data, active means potency below about 15 µM; inconclusive means mostly about 16 µM to 33 µM; inactive means weaker than that.
Potency means the concentration at half of the fitted maximal effect.

In this test the target is Lysosomal acid glucosylceramidase (Homo sapiens) (UniProt P04062). The experiment in a line: Glucocerebrosidase.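 Further: the screen sought inhibitors.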 Conditions: purified enzyme, resorufin glucoside fluorescence (screen aimed at inhibitors), 20 min. From the text: NCGC Assay Overview: Beta-glucocerebrosidase catalyzes the hydrolysis of beta-glucocerebroside to glucose and ceramide. The inherited deficiency of beta-glucocerebrosidase results in Gaucher disease, which is characterized by a wide variety of symptoms including hepatosplenomegaly, anemia, thrombocytopenia, bony lesions and bone marrow infiltration with characteristic storage cells, known as Gaucher cells. There are also forms of the disorder affecting the central nervous system. Patients with the same genotypes can manifest with diverse clinical presentations and it is believed that improper folding and trafficking of beta-glucocerbrosidase may contribute to the phenotypes observed. Low molecular weight molecules, acting as chaperones, may potentially restore trafficking of misfolded beta-glucocerebrosidase from the endoplasmic reticulum to the lysosomes, thereby enhancing functional lysosomal beta-glucocerebrosidase activity. Using normal beta-glucocerebrosidase, an assay was developed to screen for small molecule inhibitors that could potentially act as molecular chaperones on the mutant forms [developed with NIH investigator Dr. Ellen Sidransky's laboratory]. Two pro-fluorescent substrates were chosen for two screens against a small molecule library. One beta-glucocerebrosidase assay used Resorufin beta-D-Glucopyranoside (Marker Gene Technology Inc.), generating a red fluorescent product. The second assay used Fluorescein di-beta-D-Glucopyranoside, generating a blue fluorescent product. […] The IC50 values of Conduritol B Epoxide, a known glucocerebrosidase inhibitor, were determined to be 87.5 uM and 117 uM, respectively. The use of two difference pro-fluorescent substrates in the screens helped to eliminate false positives. All compounds were screened in a titration series resulting in AC50s (e.g., IC50s or EC50s).
Chain of Lysosomal acid glucosylceramidase (Homo sapiens) (P04062 whole entry, looked up): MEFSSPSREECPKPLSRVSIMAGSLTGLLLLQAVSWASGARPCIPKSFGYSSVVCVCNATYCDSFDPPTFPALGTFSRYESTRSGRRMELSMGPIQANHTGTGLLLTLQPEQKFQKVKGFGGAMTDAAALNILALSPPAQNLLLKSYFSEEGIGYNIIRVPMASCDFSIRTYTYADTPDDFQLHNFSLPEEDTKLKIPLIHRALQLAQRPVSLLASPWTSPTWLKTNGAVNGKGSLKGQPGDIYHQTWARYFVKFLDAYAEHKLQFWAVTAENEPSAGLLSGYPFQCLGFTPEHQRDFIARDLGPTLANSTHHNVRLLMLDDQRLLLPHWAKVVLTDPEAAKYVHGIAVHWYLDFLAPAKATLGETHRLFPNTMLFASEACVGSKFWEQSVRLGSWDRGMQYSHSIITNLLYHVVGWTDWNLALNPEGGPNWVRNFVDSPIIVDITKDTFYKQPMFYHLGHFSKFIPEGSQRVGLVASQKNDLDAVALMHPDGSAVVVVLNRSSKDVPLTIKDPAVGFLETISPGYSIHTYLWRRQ
NCGC Assay Protocol Summary: Both enzyme and substrate were diluted in buffer composed of 50mM citric acid/KH2PO4, 10mM sodium taurocholate and 0.01% tween-20 at pH 5.9. The final concentration of the enzyme was 0.2 nM in both assays. The compound library was titrated in 7 to 15 concentrations for the primary screens with a final concentration ranging from 0.6 nM to 50 uM. This particular assay protocol is for the "red" substrate, and it was performed in 1536-well plate format as follows: Red fluorescence substrate assay: 2 uL enzyme 23 nL compound 1 uL substrate (final concentration of 30 uM) Incubate at room temperature (RT) for 20 minutes Read the plate in Viewlux plate reader (Ex=548(7) and Em=600(10)).
With `O=S(=O)(NCc1ccccn1)c1ccc(Br)s1`, the Potency was above 76.9 µM.

Turning to `CC(C)(C)c1nc(NCC2CCCO2)c2nnn(Cc3ccccc3)c2n1` (configuration not stated), the Potency is above 76.9 µM.

In the case of `CC(C)CCNC(=O)CN(C(=O)Cn1nnc(-c2ccc(F)cc2)n1)C1CCCC1`, the Potency is above 76.9 µM.

For the compound `CC(C)NS(=O)(=O)c1ccc(CCC(=O)N2CCOCC2)cc1`, the Potency was above 76.9 µM.

Consider `CCCn1c(SCC(=O)Nc2c(C)cccc2C)nnc1C(C)C`, for which the Potency was above 76.9 µM.

Turning to `COc1ccc(CCn2c(-c3ccco3)nc3nc4ccccc4nc32)cc1OC`, the Potency is above 76.9 µM.

As for `CC(Sc1nncn1C)C(=O)Nc1ccccc1-c1ccccc1` (configuration not stated), the Potency is above 76.9 µM.

For the compound `CCOC(=O)CCC(=O)OCC(=O)NC(C)C1CC2CCC1C2` (configuration not stated), the Potency was above 76.9 µM.

On to `Cn1c(CN2CCOCC2)nc2cc(NC(=O)c3ccc(Cl)cc3)ccc21`, for which the Potency is 52.2 µM.

Consider `O=S(=O)(c1cccc(S(=O)(=O)N2CCC(n3nnc4ccccc43)CC2)c1)N1CCCCC1`, for which the Potency is 10.5 µM (active).

As to `Cc1nc(SCC(=O)Nc2cc(C)on2)c2c(C)c(C)sc2n1`, the Potency is above 76.9 µM.

Turning to `COCc1nnc(NC(=O)CS(=O)(=O)Cc2ccccc2)s1`, the Potency is above 76.9 µM.

Regarding `O=C(Cn1c(-c2ccccn2)nc2ccccc21)NCCN1CCOCC1`, the Potency is above 76.9 µM.

For `COc1cccc(-c2nnc(N(C)C(=O)c3ccno3)s2)c1`, the Potency is above 76.9 µM.

In the case of `CC(NC(=O)c1cc(-c2ccccc2)on1)c1ccccc1` (configuration not stated), the Potency is above 76.9 µM.

Turning to `COC(=O)c1ccc2c(=O)n(CC3CCCO3)c(=S)[nH]c2c1` (configuration not stated), the Potency was above 76.9 µM.

Regarding `Cc1cccc(-n2c(N)cc(=O)nc2SC(C)C(=O)NC2CCCCC2)c1` (configuration not stated), the Potency is above 76.9 µM.

For `C=CCn1c(C(C)NC(=O)CC)nc2ccccc21` (configuration not stated), the Potency is above 76.9 µM.

With `O=C(Cn1nnc(-c2ccccc2)n1)NCc1ccccc1`, the Potency was above 76.9 µM.

As for `O=C(CSc1nnc(-c2ccccc2)o1)N1CCOCC1`, the Potency is above 76.9 µM.

With `CC(C)[C@H](NC(=O)Nc1ccc(S(N)(=O)=O)cc1)C(=O)O`, the Potency is above 76.9 µM.

Consider `Fc1ccc(Cn2nnnc2C(c2cccs2)N2CCCCCC2)cc1` (configuration not stated), for which the Potency was above 76.9 µM.

Turning to `O=c1ccc2cc(S(=O)(=O)N3CCN(c4ccccc4)CC3)ccc2o1`, the Potency was above 76.9 µM.

With `Cc1ccc(CNC(=O)CCCNC(=O)c2ccc(Cl)cc2)n1C`, the Potency is above 76.9 µM.

Consider `CC(C)N(C(=O)COC(=O)c1ccccc1C(=O)N1CCN(c2ccc(F)cc2)CC1)C(C)C`, for which the Potency was above 76.9 µM.

For `O=C(CS(=O)(=O)Cc1ccccc1)NCC1CCCO1` (configuration not stated), the Potency is above 76.9 µM.

Turning to `COc1ccc(Cl)cc1NC(=O)C1CC(=O)N(c2ccc(F)cc2)C1` (configuration not stated), the Potency was above 76.9 µM.

In the case of `C/C(O)=C\c1nc(=O)c2c(C)cc(C)nc2n1-c1ccccc1`, the Potency was above 76.9 µM.

On to `Cc1ccc(C(C(=O)NCc2ccco2)N(CC2CCCO2)C(=O)Cn2nnc3ccccc32)cc1` (configuration not stated), for which the Potency was above 76.9 µM.

Regarding `O=C(NCc1ccc(Cl)cc1)c1cc2c(nc3sccn32)s1`, the Potency is 8.26 µM (active).

For the compound `Cc1ccc2c(NC(=O)C3CC3)cccc2n1`, the Potency was above 76.9 µM.

As for `Cc1cc(C)nc(N2CCN(c3ncnc4c3oc3ccccc34)CC2)n1`, the Potency is above 76.9 µM.

Turning to `Cc1ccc(F)cc1NC(=O)c1ccc2c(c1)OCO2`, the Potency is above 76.9 µM.

For the compound `O=C(OCc1nnc(-c2ccccc2)o1)c1ccc2c(c1)C(=O)N(CCc1ccccc1)C2=O`, the Potency is above 76.9 µM.

With `COc1ccc(C2C3=C(CC(C)(C)CC3=O)Oc3ncn4nc(-c5cccnc5)nc4c32)cc1OC` (configuration not stated), the Potency is above 76.9 µM.

Take `CC1(C)CC(=O)C2=C(C1)NCN(CCCN1CCOCC1)C2`: the Potency was above 76.9 µM.

With `Cn1c(=O)[nH]c(=O)c2c1nc(N1CCCCCC1)n2CC(=O)c1ccccc1`, the Potency was above 76.9 µM.

Turning to `Cc1ccc(-c2noc(CN3CCN(Cc4ccccc4)CC3)n2)cc1`, the Potency is above 76.9 µM.

For `CCc1nnc(NC(=O)C2CCCN2S(=O)(=O)c2ccccc2)s1` (configuration not stated), the Potency was above 76.9 µM.

As for `O=C(OCC(O)C(O)COC(=O)c1ccccc1)c1ccccc1` (configuration not stated), the Potency is above 76.9 µM.

Regarding `CC(C)CCNc1nc(N2CCCC2)c2c(c1C#N)CCN(C)C2`, the Potency was 12.7 µM (active).

As to `CCC(CC)c1nnc(NS(=O)(=O)Cc2ccccc2)s1`, the Potency was above 76.9 µM.

In the case of `CCCCC(=O)Nc1ccc2c(c1)OCCO2`, the Potency is above 76.9 µM.

Take `N#CC(C(N)=O)=C1CCC2(CC1)OCCCCO2`: the Potency is above 76.9 µM.

For `CCOC(=O)c1c(C)[nH]c(C)c1C(=O)CSc1nc(N)cc(N)n1`, the Potency is above 76.9 µM.

With `Cc1cc(Cl)c(S(=O)(=O)NCCC(=O)O)cc1OCC(N)=O`, the Potency is above 76.9 µM.

For `CCOC(=O)N1CCN(C(=O)C2CCN(S(C)(=O)=O)CC2)CC1`, the Potency was above 76.9 µM.

Regarding `COc1ccc(-c2nnc(SCC(=O)c3ccco3)n2-c2ccccc2)cc1`, the Potency is above 76.9 µM.

Regarding `O=C(CSc1nnc(-c2ccco2)n1CC1CCCO1)c1ccccc1` (configuration not stated), the Potency is above 76.9 µM.

For `CC(C)c1nc2oc3c(N4CCN(C)CC4)ncnc3c2c2c1CCC2`, the Potency was 8.51 µM (active).

On to `CC(=O)c1cccc(S(=O)(=O)N2CCC(n3nnc4cc(F)ccc43)CC2)c1`, for which the Potency was above 76.9 µM.

Regarding `Cc1occc1C(=O)Nc1cccc(Cn2cccn2)c1`, the Potency was above 76.9 µM.

Take `O=C(NCCCN1CCOCC1)c1cc(-c2ccc(Cl)cc2)on1`: the Potency is above 76.9 µM.

Turning to `Cc1ccc(C(=O)CSc2nnc(Cn3nnc4ccccc43)n2C)cc1`, the Potency is above 76.9 µM.

For the compound `O=C(Cn1c(=S)nc2ccccn21)N1CCc2ccccc2C1`, the Potency was above 76.9 µM.

Turning to `COc1ccc(C2C(C(=O)Nc3ccccc3OC)=C(C)Nc3nnnn32)c(OC)c1` (configuration not stated), the Potency is above 76.9 µM.

For `COCCCn1c(CCC(=O)O)ccc1-c1ccc(F)cc1`, the Potency was above 76.9 µM.
